Experimental data reported in PubChem BioAssay (NCI).
About 83,000 compounds went through this panel and 20% of them were active in at least one assay; those are over-represented in the sample as a whole.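 Step 1: grow cells in 96-well plates. Step 2: add test compound at a single concentration. Step 3: incubate 48 h. Step 4: record percent growth.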 Values without a mark were called inactive. The source made the active and inactive calls. Rule for the calls: active = growth percent below 10; inactive = the rest.

Test system: HL-60(TB) leukemia
Experiment: NCI-60 one-dose screen, 48 h (100 = growth as untreated, 0 = no growth, -100 = all killed)
Conditions: 10 µM unless noted

| Structure (SMILES) | growth |
| --- | --- |
| Cc1c(N2CN3C[C@H](C)N4CN(c5c(C)n(C)n(-c6ccccc6)c5=O)CN5C[C@@H](C)N(C2)C3C54)c(=O)n(-c2ccccc2)n1C (stereo not given in full) | -14.5% (active) |
| CCCCCCCCCNCCCCCCCCC | 28.6% |
| CCN(CC)CCOc1ccc(Cl)c(C)c1 | 113% |
| CCCc1cc(=O)oc2c3c(c4c(c12)OC(C)(C)CC4)OC(C)[C@H](C)[C@@H]3O (stereo not given in full) | 109% |
| OCCNc1nc(NCCO)nc(Nc2ccc(C3=NN(c4cc(Cl)cc(Cl)c4)C(c4ccc(C(F)(F)F)cc4)C3)cc2)n1 (stereo not given) | 16.7% |
| O=C(NC1CC1)c1cc2n(n1)CC(c1ccccc1)N2 (stereo not given) | 107% |
| COC(=O)c1cc(O)c2cc3c(cc2c1-c1cc(OC)c(OC)c(OC)c1)OCO3 | 5.92% (active) |
| Nc1nc(N)c2c(n1)NC(c1cccc(Nc3ccnc4cc(C(F)(F)F)ccc34)c1)CC(c1ccc3c(c1)OCO3)=N2 (stereo not given) | 76.5% |
| CCCCCCCCCCCC1=NC(C)(C)CN1C(C)(C)CO | 58.3% |
| CC1CCN(CCOc2ccc(CNc3ccc4nc(CCC5CCCCC5)[nH]c4c3)cc2)CC1 | 5.83% (active) |
| NC(=Nc1nc(-c2ccccn2)cc2ccccc12)c1ccccn1 | -30.6% (active) |
| COc1ccc2c(c1)OC(N)=C(C#N)C2c1ccc(F)c(F)c1 (stereo not given) | -18.4% (active) |
| N#C/C(=C\c1ccc(-c2ccccc2)o1)c1nc(-c2ccco2)cs1 | 99.3% |
| COc1ccc(-c2c3c(N)c4c(nc3nc3c2c(C)nn3-c2ccccc2)CCCC4)cc1 | 87.2% |
| COc1cc2c(cc1NC(=O)C(Cl)Cl)-c1ccc(NC(=O)C(Cl)Cl)cc1C2 | -14.5% (active) |
| COc1cc(/C=C/C(=O)c2ccc(F)cc2)ccc1OCCCCOc1ccc(/C=C/C(=O)c2c(C)nc3ccccc3c2C)cc1OC | 79.8% |
| CC(/C=C/c1ccccc1)=N/NC(=O)c1ccncc1 | 92.2% |
| COc1ccc(-c2c(C)nn3c(NCCN4CCOCC4)cc(C)nc23)cc1OC | 107% |
| CCOc1ccc2c(c1)CC[C@@H]1[C@@H]2CC[C@]2(C)[C@@H](O)[C@@H](O)C[C@@H]12 | 97% |
| CCN1C(=O)N(CC)C2C1NC(=S)N2/N=C/C=C/c1cccs1 (stereo not given) | -41.3% (active) |

| Structure (SMILES) | growth |
| --- | --- |
| COc1cc(C(=O)/C(C)=C/c2c[nH]c3ccccc23)cc(OC)c1OC | -9.27% (active) |
| CCN(CCO)CCNc1ccc(C)c2sc3cc(OC)ccc3c(=O)c12 | 67.5% |
| Nc1ccc(CC[C@H]2CCC/C=C/[C@@H]3C[C@H](O)C[C@H]3[C@H](O)/C=C/C(=O)O2)cc1 | -8.51% (active) |
| CCOC(=O)c1sc2ccc(NCc3nc[nH]c3C)cc2c1NC(=O)c1cc(OC)c(OC)c(OC)c1 | 5.99% (active) |
| CSc1nc(C)c(C(=O)CCN2CCN(c3ccccn3)CC2)s1 | 102% |
| O=C(/C=C/c1ccc(Cl)cc1)c1ccc(Nc2nc(NCCO)nc(Nc3ccc(Cl)cc3)n2)cc1 | 99.4% |
| c1ccc(-c2nc3ccccc3s2)cc1 | 99.5% |
| CCN(CC)c1ccc(/C=N/NC(=O)Cc2ccc(Nc3ccnc(C(F)(F)F)c3)cc2)c(O)c1 | 0.765% (active) |
| COC(=O)c1oc2c(C(=O)/C=C/c3ccc(OC)cc3)c(OCCCN3CCCCC3)ccc2c1C | -54.7% (active) |
| COC1=C(OC)C(=O)C(CCCCCCCCCCO)=C(C)C1=O | 76.8% |
| CCCCC(CC)CN=C(N)NC(N)=NCCCCCCN=C(N)NC(N)=NCC(CC)CCCC (stereo not given) | -76.8% (active) |
| Ic1cccs1 | 104% |
| O=C(O)CN1C(=O)CCC1=O | 134% |
| C=C(C)C1CC(O)C2(C)CCCC3C2C1CC(C)C3(C)CC/C(C)=C/C(O)C1CCC(=O)c2c(OC)cc(OC)cc21 (stereo not given) | 22.4% |
| C=C1c2nc3ccccc3n2C=C(c2ccc(Cl)cc2)N1Cc1ccccc1 | 60.1% |
| CC(C)(C)c1ccc(C(=O)Nc2sc3c(c2C#N)CCC(=O)C3)cc1 | -1.94% (active) |
| COc1ccc(/C=C/C(=O)c2cccc(B(O)O)c2)cc1O | 4.3% (active) |
| CCCC(CCC)Oc1ccc(CCCC2=C(O)c3ccccc3C(=O)C2=O)cc1 | 37.5% |
| CCN(CC)CCCCNc1c2ccc(Cl)cc2nc2ccc(OC)cc12 | -34.8% (active) |
| COc1ccccc1CNCCCN1C(=O)c2ccc3c4c(ccc(c24)C1=O)C(=O)N(CCCOCCCCOCCCN)C3=O | -50.2% (active) |
